From the supplement of paper PMC13380429

System: Vero E6 infected with SARS-CoV-2
Assay: inhibition of SARS-CoV-2 cytopathic effect; higher = more antiviral protection, active = above 15
Conditions: 48 h

Measured: inhibition of SARS-CoV-2 cytopathic effect

Cc1cc(C(=O)Nc2nc3cccc(Cl)c3n2[C@@H]2CCCCN(C(=O)/C=C/CN(C)C)C2)ccn1
inactive: 1 nM 2.52% | 8.33 nM -0.94% | 100 nM 0.57% | 833.33 nM -8.44% | 10000 nM 10.4%

CCOc1ccccc1OCC1CNCCO1 (stereo not given) [viloxazine]
inactive: 1 nM 5.7% | 8.33 nM 7.03% | 100 nM 7.67% | 833.33 nM 2.71% | 10000 nM 3.05%

O=C(NNc1ccccc1)c1ccncc1 [plurisin-1]
inactive: 1 nM 0.37% | 8.33 nM 1.32% | 100 nM 1.76% | 833.33 nM -2.79% | 10000 nM -6.02%

O=C1NC(=O)/C(=C/c2ccc3c(c2)OC(F)(F)O3)S1
inactive: 1 nM 2.29% | 8.33 nM 1.22% | 100 nM -6.83% | 833.33 nM -7.64% | 10000 nM -7.56%

CC(C)(Oc1ccc(CCNC(=O)c2ccc(Cl)cc2)cc1)C(=O)O [bezafibrate]
inactive: 1 nM -1.42% | 8.33 nM 0.91% | 100 nM -1.38% | 833.33 nM 0.02% | 10000 nM -0.38%

COc1cc(O)c2c(c1)C(=O)c1cc(C)cc(O)c1C2=O [rheochrysidin]
inactive: 1 nM 1.91% | 8.33 nM 1.62% | 100 nM 1.33% | 833.33 nM -0.52% | 10000 nM -0.59%

O=c1oc(-c2ccc(C(F)(F)F)cc2)nn1Cc1cc(Cl)ccc1O
inactive: 1 nM -2.43% | 8.33 nM -1.09% | 100 nM 3.13% | 833.33 nM 3.7% | 10000 nM 13.8%
